In PubChem BioAssay (NCATS):
Records with an inconclusive call do not appear. Unmarked numbers belong to inactive results. Calls come from the whole dose curve; as a rule, active = well fitted inhibition curve with a large enough effect; inconclusive = small, poorly fitted or top-dose-only effect; inactive = no such curve, though single readings can be large or run the other way.

Test: Primary fluorescence-based thiol-reactive (MSTI) qHTS assay for identification of artifact compounds. (AID 1845221);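 note: thiol-reactive compounds lower the probe fluorescence signal; nearly all actives have a fitted effect of over 65% in size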
Conditions: MSTI thiol-reactivity probe, 1 h; series mostly up to 53.8 µM; activity change, negative = thiol reactive: at the top concentration
Source text: PI: Alexander Tropsha Ph.D.
UNC Eshelman School of Pharmacy
University of North Carolina, Chapel Hill, North Carolina
Hits from high-throughput screening (HTS) of chemical libraries are often false positives due to their interference with the assay detection technology. In response to this problem, we generated the largest publicly available library of chemical liabilities and developed a free webtool to predict HTS artifacts, both of which are described herein. More specifically, we generated, curated, and integrated HTS datasets for thiol reactivity, redox activity, and luciferase (firefly and nano) activity. Using these curated datasets, we developed and validated several Quantitative Structure-Interference Relationship (QSIR) models to predict nuisance behavior. […] These models were employed for virtual profiling of the National Center for Advancing Translational Science's (NCATS) in-house library, and 256 compounds for each assay were selected for the experimental validation of nuisance behavior. The BA for these external predictions ranged from 58 to 78% for compounds within the applicability domains of the models. […] The models developed in this study, along with aggregation models previously developed by our group (SCAM Detective) were implemented in "Liability Predictor," an online tool which may be used as part of chemical library design or for triaging HTS hits. Both the models and the curated datasets are publicly available at https://liability.mml.unc.edu/.
SEQUENCE No. (e.g., 1, 2, 3, etc.); […] (e.g., Cells, Incubation, Reagent, etc.); VALUE; DESCRIPTION.
1; Reagent; 4 uL; […].
2; Compounds and control; 16 nL; Kalypsis pin tool (Wako USA) equipped with a 1536-well pin head.
4; Detection; Fluorescence, ViewLux microplate reader, 525 nm excitation, 598 nm emission.
NOTES (numbers refer to Sequence numbers above)
1. Assays determining (E)-2-(4-mercaptostyryl)-1,3,3-trimethyl-3H-indol-1-ium (MSTI) reactivity were performed as previously described in the literature with modifications for the quick identification of compounds reacting with thiol. In brief, 4 uL of MSTI or positive control Acetyl-MSTI (final concentrations of 4 uM and 4 uM, respectively) in assay buffer (2% DMSO in 1X PBS pH 7.4) was dispensed into all wells of a 1536-well assay plate (solid-bottom black plate; Greiner Bio One, Monroe, NC).
2. A Wako Pin-tool (Wako Automation, Richmond, VA) was used to transfer 16 nL of compounds (consisting of 7-plates in qHTS format, final concentration range 18.3 nM to 114 uM) or control MLS001163887 (final concentration range 1.22 nM to 40 uM).
3. Plates were centrifuged (121xg, 15 seconds) and incubated for 1 hour at room temperature protected from light.
4. Samples were read for fluorescence (Ex/Em = 525(20)/598(25) nm) on a ViewLux CCD imager (PerkinElmer). Data were normalized to Acetyl-MSTI (0% activity) and MSTI (100% activity) and the resulting percent inhibition data were fitted to a 4-parameter Hill equation using NCATS in-house software.

SMILES	activity change, negative = thiol reactive
Cc1nnc2n1-c1sc(CCc3ccc(CC(C)C)cc3)cc1C(c1ccccc1Cl)=NC2C (stereo not drawn)	-20.8%
CCOC(=O)c1ncn2c1CN(C)C(=O)c1c(I)cccc1-2	30.5%
CCOC(=O)c1cncn1C(C)c1ccccc1 (stereo not drawn)	-12%
COc1ccc2c(C(=O)c3ccc(Cl)cc3)c(C)n(CC(=O)O)c2c1	6.95%
CCOC(=O)NC(C)(C)Cc1ccc(Cl)cc1	16.7%
O=C(O)CCCCCCNC1c2ccccc2CCc2ccccc21	36.3%
O=C(N[C@H]1N=C(c2ccccc2F)c2cccc3c2N(CC3)C1=O)c1cc2ccccc2[nH]1	511%
CC[C@H]1C[C@H]2[C@@H]3CCC4=CC(=O)CC[C@@H]4[C@H]3CC[C@]2(C)[C@H]1O	91%
CCCOC(=O)Cc1ccc(OCC(=O)N(CC)CC)c(OC)c1	67.5% [at 25.6 µM]
CCCC[N+]1(C)[C@@H]2CC(OC(=O)[C@H](CO)c3ccccc3)C[C@H]1[C@@H]1O[C@@H]12 (stereo partly drawn)	21.8%
CCCCC1C(=O)NC(=O)N(C2CCCCC2)C1=O (stereo not drawn)	6.97%
C[C@]12CC[C@H](O)CC1=CC[C@@H]1[C@@H]2CC[C@]2(C)C(=O)CC[C@@H]12	89.3%
O=C(N[C@@H]1N=C(c2ccccc2F)c2cccc3c2N(CC3)C1=O)c1cc2ccccc2[nH]1	233% [at 25.6 µM]
